Bioassay records: PubChem BioAssay, National Center for Advancing Translational Sciences (NCATS)
The list is not random: actives were taken first. Their share in the collection is about 1.2%.
EPAC2 agonist – EPAC2 (human) agonism. EPAC2 activation, biochemical qHTS; response scale: 100% = 6.5 mM cAMP response. Potency, µM (doses to about 154 µM), inactives show top-dose activation, usual class: activators. actives 0.079% (n = 360,000); further: nearly all actives have a fitted effect of over 50% in size
Target sequence (Q8WZA2 whole entry, looked up): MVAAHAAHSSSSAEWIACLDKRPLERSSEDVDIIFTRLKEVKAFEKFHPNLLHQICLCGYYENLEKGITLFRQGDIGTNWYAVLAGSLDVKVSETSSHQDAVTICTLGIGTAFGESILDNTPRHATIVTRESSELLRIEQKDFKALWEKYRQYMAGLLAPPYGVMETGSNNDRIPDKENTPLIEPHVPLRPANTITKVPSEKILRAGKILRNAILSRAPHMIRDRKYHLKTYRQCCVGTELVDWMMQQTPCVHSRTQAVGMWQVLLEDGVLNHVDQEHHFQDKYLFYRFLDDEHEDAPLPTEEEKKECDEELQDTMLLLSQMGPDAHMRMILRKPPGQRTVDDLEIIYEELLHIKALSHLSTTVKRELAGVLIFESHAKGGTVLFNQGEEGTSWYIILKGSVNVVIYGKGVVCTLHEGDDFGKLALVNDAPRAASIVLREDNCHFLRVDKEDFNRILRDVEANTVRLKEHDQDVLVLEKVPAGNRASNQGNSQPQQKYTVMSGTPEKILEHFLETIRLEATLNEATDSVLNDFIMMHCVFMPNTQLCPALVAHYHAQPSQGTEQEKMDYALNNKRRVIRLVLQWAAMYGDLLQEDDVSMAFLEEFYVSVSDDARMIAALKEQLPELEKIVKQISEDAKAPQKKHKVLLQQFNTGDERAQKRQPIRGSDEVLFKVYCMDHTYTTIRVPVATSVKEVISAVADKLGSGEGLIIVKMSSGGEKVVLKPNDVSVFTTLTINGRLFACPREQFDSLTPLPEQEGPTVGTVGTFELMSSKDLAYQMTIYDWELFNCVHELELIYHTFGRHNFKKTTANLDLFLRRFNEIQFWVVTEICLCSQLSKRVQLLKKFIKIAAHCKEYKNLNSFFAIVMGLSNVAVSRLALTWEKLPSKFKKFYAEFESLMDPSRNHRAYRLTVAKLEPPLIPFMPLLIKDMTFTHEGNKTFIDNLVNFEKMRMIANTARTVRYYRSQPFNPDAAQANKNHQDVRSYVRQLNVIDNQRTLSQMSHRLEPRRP
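Guanine nucleotide exchange by EPAC2 is measured as reduced fluorescence of BODIPY-GDP once it is released from 250 nM Rap1B. Plates are read kinetically for 30 min at room temperature; results are scaled to 6.5 mM cAMP.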
VDR inhibitor – vitamin D3 receptor (human) inhibition; AID 504847; Potency, µM, without a hit: max response, negative = inhibition, actives largely listed as inhibitors; P11473; VDR-SRC2-3 peptide fluorescence polarization, 2 h; actives 0.93% (n = 400,000); further: on the % scale 0 is the no-effect control and ±100 the full control effect
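Measured by FP: displacement of SRC2-3 coactivator peptide from VDR by library compounds, following a two-hour ambient incubation.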
EPAC2 antag – blocks human EPAC2 exchange factor | EPAC2 GEF exchange of Rap1B-BODIPY-GDP, fluorescence | actives 0.18% (n = 360,000) | Potency, µM (top dose mostly 114 µM), for inactives: at the top dose activity, negative = inhibition, actives largely listed as inhibitors; further: on the % scale 0 is the no-effect control and ±100 the full control effect; nearly all actives have a fitted effect of over 45% in size
EPAC1 ag – EPAC1 (human) agonism; O95398; EPAC1 agonist qHTS, biochemical assay; response scale: 100% = response to 6.5 mM cAMP; Potency, µM (doses to about 154 µM), without a hit: at the top dose activation, actives largely listed as activators; actives 0.073% (n = 360,000); AID 720707; further: nearly all actives have a fitted effect of over 60% in size
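Fluorescent GDP-exchange assay: 100 nM EPAC1 with 250 nM Rap1B preloaded with BODIPY-GDP and 50 uM GDP; compounds tested as concentration series, 5 min at room temperature, then read every 5 min for 30 min (ex 480/em 540 nm); normalized to 6.5 mM cAMP.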
USP1-UAF1 inh – blocks the human USP1/UAF1 deubiquitinase complex. Potency, µM (titrated, usually from 57.1 µM), without a hit: at the top dose activity change, negative = inhibition, usual class: inhibitors. O94782. recombinant USP1/UAF1, Ub-Rhodamine cleavage fluorescence. AID 743255. actives 0.23% (n = 390,000); further: on the % scale 0 is the no-effect control and ±100 the full control effect; nearly all actives have a fitted effect of over 60% in size
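Step one: compound is pinned into 1nM USP1/UAF1 in HEPES pH 7.8 buffer with TCEP. Step two: 15 min room-temperature incubation. Step three: Ub-Rho (150nM final) starts cleavage, tracked by fluorescence over six one-minute reads.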
EPAC1 antagonist – EPAC1 (human) antagonism. O95398. EPAC1 GEF assay, Rap1b-BODIPY-GDP exchange fluorescence. Potency, µM (series often up to 115 µM), for inactives: at the highest dose activity change, negative = inhibition, most hits filed as inhibitors. actives 0.14% (n = 360,000). AID 720709;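 further: plate controls were vehicle for no effect and positive control for full effect; nearly all actives have a fitted effect of over 50% in size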
Starred values were filed as active, the others as inactive; ? = inconclusive; . = no result shown; [ ] = dose if it differs, or a comment. The call rests on the fitted dose curve; in most records, active means well fitted curve in the direction sought with a large enough effect; inconclusive means small, poorly fitted or top-dose-only effect, or another doubt; inactive means no such curve, though single readings can be large; an effect the other way counts as inactive or inconclusive. Potency means the concentration at half of the fitted maximal effect.

SMILES	EPAC2 agonist	VDR inhibitor	EPAC2 antag	EPAC1 ag	USP1-UAF1 inh	EPAC1 antagonist
CCC(=O)Nc1ccc(/C=C(\C(C)=O)C(=O)c2ccccc2)cc1	6%	?	-7%	0%	-17%	-15%
CC(C)c1ccc(N2C(=O)C(Cl)=C(N3CCOCC3)C2=O)cc1	8%	-16%	-18%	5%	-2%	0%
COC(=O)c1cn(C(=O)c2cc(OC)c(OC)c(OC)c2)c2ccccc12	5%	-5%	18µM*	-1%	-24%	1%
C=C(C)CC(C)(C)C	.	-6%	.	.	.	.
COc1c(C=O)c(O)cc2c1C(=O)c1ccccc1C2=O	.	7.1µM*	.	.	.	.
CN1/C(=C\C=C2/SC(=S)NC2=O)C(C)(C)c2ccccc21	63µM*	?	98%	63µM*	25µM*	49%
O=C1C=C(Nc2ccccc2)C(=O)c2ccccc21	3%	4%	-8%	0%	?	?
Cc1cn2c(=O)c(S(=O)(=O)NCc3ccccc3Cl)c(C)nc2s1	.	-2%	.	.	?	.
O=C(/C=C/c1ccccc1Cl)c1ccccc(=O)c1O	1%	28µM*	0%	5%	-26%	-11%
CCOC(=O)c1ccc(N2CSC3=C(C#N)C(c4cccs4)CC(=O)N3C2)cc1 (stereo unspecified)	23%	89µM*	6%	3%	-11%	-3%
N#C/C(=C\c1ccc(N2CCOCC2)o1)C(=O)NCCc1ccccc1	14%	-2%	-10%	19%	?	-6%
Cc1ccc(C)c(N2CCN(C(=O)c3c4c(nc5ccccc35)C(=O)N(C3CCCCC3)C4)CC2)c1	.	-2%	.	.	?	.
N#C/C(=C/c1cc(Cl)c(O)c(Cl)c1)C(=O)N1CCCCC1	-4%	-7%	0%	6%	-13%	0%
N#C/C(=C/c1ccncc1)c1nc2ccccc2c(=O)[nH]1	3%	-26%	-3%	2%	-12%	3%
Cc1ccc(C)c(OCC(=O)Nc2ccccc2C(=O)NC2CC2)c1	3%	89µM*	16%	-7%	-25%	3%
CCc1nc2c(OCc3ccc(C(F)(F)F)cc3)cccn2c1N(C)C(=O)c1ccc(C)cc1	-6%	.	16µM*	-31%	.	-21%
O=C1CCN(CCc2ccccc2)CCN1C(CSc1ccc(Br)cc1)Cc1ccccc1 (stereo unspecified)	.	-7%	.	.	.	.
CCCc1ccc(OC(C)C(=O)Nc2sc3c(c2C(=O)OC)CCCCC3)cc1 (stereo unspecified)	.	89µM*	.	.	?	.
CCOc1ccc2nc(NC3=NC(c4ccc(OC)cc4)CC(=O)N3)nc(C)c2c1 (stereo unspecified)	?	18%	32µM*	?	?	50µM*
NCCCN(Cc1ccc(Cl)c(Cl)c1)c1ccc(Br)cn1	.	8%	.	.	.	.
COC(=O)c1ccc(N2NC(=O)/C(=C/c3cc(OC)c(OC)c(OC)c3)C2=O)cc1	6%	71µM*	33%	-4%	-18%	9%
Cc1nn(C)cc1C(=O)/C=C/c1ccc([N+](=O)[O-])cc1	6%	-4%	-5%	-3%	-14%	-15%
CCCOc1ccc(-c2nc(=S)[nH][nH]2)cc1	5%	89µM*	-4%	25%	-3%	-5%
O=C1C=C(N2CCOCC2)c2cccc3cccc1c23	1%	.	3%	1%	-23%	-9%
OCCN1CCN(CCC=C2c3ccccc3Sc3ccc(Cl)cc32)CC1	.	-3%	.	.	.	.
SMILES	EPAC2 agonist	VDR inhibitor	EPAC2 antag	EPAC1 ag	USP1-UAF1 inh	EPAC1 antagonist
COC(=O)c1c(NC(=O)/C=C/C(=O)O)sc(C)c1-c1ccc(C(C)C)cc1	2%	25µM*	?	-12%	-20%	-31%
CC1=C(C(=O)N2CCN(c3ccc(Cl)cc3)CC2)C2(CCC(C)CC2)OC1=O (stereo unspecified)	.	-9%	.	.	-25%	.
O=C(/C=C/c1ccccc1Cl)c1ccc(O)cc1	12%	?	-14%	-5%	-22%	?
CCCN1CNc2c(c(=O)[nH]c(=S)n2CCc2ccc(C)cc2)C1	.	-1%	.	.	.	.
O=C(Nc1nc(-c2ccccn2)cs1)c1ccc(F)c(S(=O)(=O)N2CCOCC2)c1	-4%	89µM*	-4%	4%	?	4%
CCOC(=O)c1c(C)sc(-c2c(-c3cc(C)ccc3C)[nH]c3c2c(=O)n(C)c(=O)n3C)c1O	.	6%	.	.	28µM*	.
COc1ccc(CN(Cc2ccccc2)C(C)=O)cc1COc1ccc(NC(C)=O)cc1	.	-9%	.	.	.	.
N[C@](CC1c2ccccc2Oc2ccccc21)(C(=O)O)[C@H]1C[C@@H]1C(=O)O	.	11%	.	.	.	.
COc1ccc(/C=C2/SC(=S)N(CCC(=O)O)C2=O)cc1	11%	-9%	-2%	1%	-8%	-10%
Cc1ccc(C(C2C(=O)CC(C)(C)CC2=O)C2C(=O)CC(C)(C)CC2=O)s1	-8%	40µM*	5%	-4%	-9%	7%
COc1ccc(N(C(=O)c2ccco2)S(=O)(=O)c2cc(OC)ccc2OC)cc1	10µM*	5%	-11%	6%	-14%	-1%
O=C(Oc1ccc(C(=S)N2CCOCC2)cc1)c1ccc(Br)cc1	-1%	-7%	5%	9%	3%	-5%
O=C(O)c1cc2ccccc2c(Cc2cc3ccccc3c(C(=O)O)c2O)c1O (tested in a mixture with another compound)	.	14µM*	.	.	.	.
CCN(CC)c1ncnc2c1ncn2[C@@H]1O[C@@H](COP(=O)(O)OP(=O)(O)C(Br)(Br)P(=O)(O)O)[C@H](O)[C@H]1O	.	-2%	.	.	.	.
CCOc1cccc(CC(=O)NCc2ccc3c(c2)CCN3C(=O)c2cccc(C)c2)c1OCC	.	-1%	.	.	-11%	.
COC(=O)C1=C(C)NC(C)=C(C(=O)OCCNCc2ccccc2)C1c1cccc([N+](=O)[O-])c1 (stereo unspecified)	.	-20%	.	.	.	.
CC(C)(C)C(=O)/C=c1\s/c(=C\c2ccc(-c3ccc([N+](=O)[O-])cc3)o2)c(=O)n1CC(=O)NC(N)=O	8%	5%	28%	-8%	7.9µM*	19%
CCCCN1C(=O)C(NC(C)=O)c2ccccc21 (stereo unspecified)	7%	6%	1%	3%	-19%	4%
C=CCOC(=O)C1=C(C)NC(C)=C(C(=O)OCC=C)C1c1ccco1	2%	8%	45µM*	0%	-8%	-14%
O=C1Cc2ccccc2C(=O)N1Cc1ccccc1	-2%	-2%	-5%	3%	3.2µM*	-4%
CCc1ccc(NC(=O)c2sc(-n3nc(C)c(CCC(C)C)c3C)nc2C)cc1	.	-1%	.	.	0%	.
